NPSR antagonist – antagonists of human neuropeptide S receptor cAMP signaling; Q6W5P4; CHO-NPSR cells, cAMP TR-FRET, antagonist mode; Potency, µM (series often up to 38.3 µM), inactives show at the highest dose activity change, negative = inhibition, most hits filed as inhibitors; actives 1% (n = 220,000); AID 1461; note: potency is the fitted concentration of half-maximal effect; % is set by controls: 0 for no effect and ±100 for the full control effect; nearly all actives have a fitted effect of over 50% in size
Target sequence (Q6W5P4 whole entry, looked up): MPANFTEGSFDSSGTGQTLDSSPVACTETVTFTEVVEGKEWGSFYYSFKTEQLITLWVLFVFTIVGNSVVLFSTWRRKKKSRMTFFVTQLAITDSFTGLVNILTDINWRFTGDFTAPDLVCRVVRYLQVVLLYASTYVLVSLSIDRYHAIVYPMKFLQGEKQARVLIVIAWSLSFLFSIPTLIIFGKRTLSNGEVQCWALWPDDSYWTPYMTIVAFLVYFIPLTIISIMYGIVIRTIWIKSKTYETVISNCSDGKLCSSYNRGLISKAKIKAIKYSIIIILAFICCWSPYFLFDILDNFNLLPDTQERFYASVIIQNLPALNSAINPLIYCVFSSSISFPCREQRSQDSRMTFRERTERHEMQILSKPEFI
PNC inhibitor – perinucleolar compartment assembly inhibition | activity change (PNC), negative = inhibition, % at 10 µM | PC3M PTB-GFP, PNC prevalence imaging, 16 h; active compounds read low | actives 3.1% (n = 140,000) | AID 2417;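 active = readout at or below -70, meaning at least 70% loss of cells showing the perinucleolar compartment, a nuclear body marking cancer cells; inconclusive = readout between -30 and a set limit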;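 note: plate controls were DMSO wells for no effect and camptothecin positive control wells for full effect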
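Compounds are pinned in duplicate onto adhered PC3M cells stably expressing GFP-tagged PTB and incubated 16 h at 37 C. Cells are then fixed, nuclei stained with Hoechst, and PNC-positive cells counted.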
ALOX12 inhib – 12-hLO (ALOX12) enzyme inhibition. AID 1452. Potency, µM (doses to about 57.1 µM), for the others: at the highest dose activity change, negative = inhibition, most hits filed as inhibitors. actives 0.12% (n = 150,000). P18054. purified 12-hLO, xylenol orange hydroperoxide absorbance; note: potency is the fitted concentration of half-maximal effect; % is set by controls: 0 for no effect and ±100 for the full control effect; nearly all actives have a fitted effect of over 55% in size
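Purified human 12hLO (150 nM), preincubated 15 min with compound, then 40 uM arachidonic acid for 30 min, room temperature, Hepes pH 7.0 with 0.01% Triton X-100. Hydroperoxide detected by ferrous iron/xylenol orange; 573/405 nm absorbance ratio gives reaction progress.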
HTT cytoprotect – Huntington cell model cytoprotection by ATP luminescence. PC12 HTT-Q103 induced, cytoprotection, ATP luminescence, 40 h. Potency, µM (highest dose often 56.4 µM), without a hit: cytoprotection (ATP increase), most hits filed as activators. actives 0.14% (n = 230,000). AID 1471; note: potency is the fitted concentration of half-maximal effect; % of control where 0% means no effect; nearly all actives have a fitted effect of over 45% in size
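Cells were plated at 1500 per well in phenol red-free DMEM with 5% equine and 5% calf serum. Tebufenozide (100 nM final) and compounds were added, then ATPlite reagent, and luminescence was read.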
HTT aggregate – inhibitors of mutant huntingtin aggregate formation in PC12 cells; PC12 HttQ103-GFP aggregates, Acumen cytometry, 40 h; Potency, µM (doses to about 46.1 µM), for inactives: at the top dose activity change, negative = inhibition, most hits filed as inhibitors; actives 1.1% (n = 220,000); note: potency is the fitted concentration of half-maximal effect; % is set by controls: 0 for no effect and ±100 for the full control effect; nearly all actives have a fitted effect of over 60% in size
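Huntingtin Q103 exon 1–GFP aggregates in induced PC12 cells (100 nM tebufenozide) were quantified by cytometry from lysates, with compounds dosed in titration.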
IMPase inh – cell-permeable inhibitors of inositol monophosphatase (IMPase); P97697; CHO-M1 cells, IP1 accumulation, HTRF TR-FRET ratio; inhibition (IP1 accumulation), % at 46.1 µM; 120,000 tested, under 10 active; AID 901; active = well fitted curve in the direction sought with a large enough effect in the signal ratio, not every such curve was filed as active; inconclusive = small, poorly fitted or top-dose-only effect, or a change in a side signal; inactive = no such curve, though single readings can be large or run the other way; the % refers to the signal ratio;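 note: cells stimulated with carbachol in lithium chloride buffer; plate controls were DMSO basal wells for no effect and reference inhibitor wells for full effect; higher means more IMPase inhibition seen as more IP1 and lower FRET ratio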
Target sequence (P97697 whole entry, looked up): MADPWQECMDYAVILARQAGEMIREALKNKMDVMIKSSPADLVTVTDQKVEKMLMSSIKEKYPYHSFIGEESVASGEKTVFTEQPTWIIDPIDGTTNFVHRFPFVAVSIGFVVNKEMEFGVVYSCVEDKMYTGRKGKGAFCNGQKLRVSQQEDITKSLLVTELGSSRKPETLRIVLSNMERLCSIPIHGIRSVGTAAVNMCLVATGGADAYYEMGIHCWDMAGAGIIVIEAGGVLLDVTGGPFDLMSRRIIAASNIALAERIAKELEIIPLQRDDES
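The IP-One HTRF competitive assay in carbachol-stimulated CHO-M1 cells quantifies cellular IP1. Compounds spanned up to 46 uM final, and activity is expressed as AC50 from concentration-response fits of the ratio and donor data.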
Active calls of the source: *; ? = inconclusive; · = not tested or not shown; [ ] = remark or other dose. This is a sample that favours compounds with a hit; in the whole collection about 3.3% have one here. Unless noted, calls come from the whole dose curve; as a rule, active = well fitted curve in the direction sought with a large enough effect; inconclusive = small, poorly fitted or top-dose-only effect, or another doubt; inactive = no such curve, though single readings can be large; an effect the other way counts as inactive or inconclusive.

SMILES	NPSR antagonist	PNC inhibitor	ALOX12 inhib	HTT cytoprotect	HTT aggregate	IMPase inh
CN(C)c1ccc(-[n+]2c(-c3ccccc3)cc(-c3ccccc3)cc2-c2ccccc2)cc1	12.6µM*	·	·	-162.7%	1.12µM*	·
C=CCN1C[C@@H](C)N([C@H](c2ccc(C(=O)N(CC)CC)cc2)c2cccc(OC)c2)C[C@H]1C	·	·	-3.2%	5.1%[1.9 µM]	·	13.3
Cc1[nH]c2ccccc2c1/C=N/O	-21.2%[46.1 µM]	-85.9*	-7.4%	-4.8%[0.074 µM]	-0.6%	8.0
C[n+]1c(-c2ccccc2)cc(-c2ccc(Cl)cc2)cc1-c1ccccc1	-6.5%	·	·	-67.5%	?	·
CCOc1ccc(-c2c(C)n(-c3ccc(OCC)cc3)c3[n+]2CCCCC3)cc1	-29.1%	·	·	-55.9%[10 µM]	?	·
C=CCCN1C[C@@H]2C[C@H](C1)c1cccc(=O)n1C2	·	·	·	6.6%	·	·
C[C@@]12CCC[C@](C)(C(=O)O)[C@@H]1CCc1ccc(O)cc12	·	·	·	-5.7%	·	·
NC(=NCCC[C@@H](N)C(=O)O)N[N+](=O)[O-]	·	·	·	15.1%[1.9 µM]	·	·
CC(=NCc1ccco1)c1c(O)n(C)c(=O)n(C)c1=O	-13.0%[46.1 µM]	-18.2	2.1%	-15.3%[0.074 µM]	15.8µM*	9.6
Cc1nccc2c1[nH]c1ccccc12	?	·	-4.6%	16.5%[1.9 µM]	·	-5.0
Fc1ccc(C(OCCN2CCCC2)c2ccc(F)cc2)cc1	10.2%	-21.4	-1.2%	8.7%[10 µM]	-13.6%	·
Cc1cccc(-n2c(O)c(/C=C3/C(c4ccccc4)=Nc4ccccc43)c(=O)[nH]c2=O)c1	-9.5%	·	·	-36.2%[10 µM]	-11.2%[9.22 µM]	·
Cc1ccc(-n2c(O)c(/C=C3/C(c4ccccc4)=Nc4ccccc43)c(=O)[nH]c2=O)cc1	?	42.5	-1.8%	-53.4%[10 µM]	11.2µM*	-17.1
Cn1ncnc2c(=O)n(C)c(=O)nc1-2	1µM*	?	-22.3%	-88.2%	5.01µM*	4.6
c1ccc(CCCN2CCN(CCOC(c3ccccc3)c3ccccc3)CC2)cc1	15.8µM*	·	-20.4%	?	·	15.7
Clc1ccc(CNC2CN3CCC2CC3)cc1 (centres undefined)	13.1%	-80.2*	-1.5%	-1.6%[10 µM]	6.2%	·
C=C(C)[C@@H]1CN[C@H](C(=O)O)[C@H]1CC(=O)O	·	·	·	-20.2%[1.9 µM]	·	·
CCN(CC)C(=O)c1ccc(N2C(=O)C3CC=C(Cl)CC3C2=O)cc1 (centres undefined)	8.2%[46.1 µM]	-85.6*	-3.4%	-7.5%	4.4%	7.4
C[C@H]1O[C@@H](O[C@H]2[C@@H](O)C[C@H](O[C@H]3[C@@H](O)C[C@H](O[C@H]4CC[C@@]5(C)[C@H](CC[C@@H]6[C@@H]5CC[C@]5(C)[C@@H](C7=CC(=O)OC7)CC[C@]65O)C4)O[C@@H]3C)O[C@@H]2C)C[C@H](O)[C@@H]1O	1.2%	-81.7*	-1.4%	·	15.3%	·
CC1CCCN(C(=O)CCl)C1 (centres undefined)	7.0%	-116.0*	-0.3%	·	-8.5%	·
C[C@@H]1O[C@@H](O[C@H]2C[C@@H](O)[C@]3(CO)[C@H]4[C@H](O)C[C@]5(C)[C@@H](C6=CC(=O)OC6)CC[C@]5(O)[C@@H]4CC[C@]3(O)C2)[C@H](O)[C@H](O)[C@H]1O	16.8%	-114.6*	3.2%	·	-16.6%	·
CC(C)[C@]1(O)[C@@H](OC(=O)c2ccc[nH]2)[C@]2(O)[C@@]3(C)C[C@@]4(O)O[C@@]5([C@H](O)[C@@H](C)CC[C@]35O)[C@]2(O)[C@]41C	·	·	2.0%[11.4 µM]	7.6%[10 µM]	·	·
CC1O[C@@H](OC2CC(O)[C@@]3(CO)C4C(O)C[C@@]5(C)C(C6=CC(=O)OC6)CC[C@]5(O)C4CC[C@]3(O)C2)C(O)C(O)C1O (some centres undefined)	·	·	-2.9%	?	·	·
Cc1c2ccncc2c(C)c2c1[nH]c1ccccc12	?	-114.6*	?	-81.9%[40.3 µM]	-10.5%	-2.1
O=c1c(C=NCc2cccs2)c(O)n(C2CCCCC2)c(=O)n1C1CCCCC1	?	-16.0	1.8%	-28.3%	-0.2%[9.22 µM]	4.6
SMILES	NPSR antagonist	PNC inhibitor	ALOX12 inhib	HTT cytoprotect	HTT aggregate	IMPase inh
CCOc1ccc(-n2nc3c(=S)[nH]nc(C)c3c2C)cc1	6.31µM*	-24.4	2.8%	·	0.4%	·
CCC(=NCc1ccco1)c1c(O)n(C)c(=O)n(C)c1=O	8.3%	·	·	3.9%[10 µM]	8.6%[9.22 µM]	·
CC[C@H](CO)NC(=O)[C@@H]1C=C2c3cccc4c3c(cn4C)C[C@@H]2N(C)C1	·	·	-5.1%	-5.4%[1.9 µM]	·	-0.3
COc1c2c(c(CC=C(C)C)c3oc(=O)c(-c4ccc(O)cc4)c(O)c13)OC(C)(C)C=C2	·	·	2.0%	·	·	·
CC1CCCN(C(=O)CN2C3CCC2CC(O)(c2ccc(F)cc2)C3)C1 (centres undefined)	4.3%	·	·	-22.2%	10.4%	·
N=C(N)c1c(O)n(C2CCCCC2)c(=O)n(C2CCCCC2)c1=O	10µM*	26.0	-2.9%	-6.0%[10 µM]	-6.0%	-4.5
C[C@H]1C(=O)O[C@H]2CCN3CC=C(COC(=O)[C@](C)(O)[C@@]1(C)O)[C@H]23	·	·	·	-17.6%	·	·
C=CCN(c1ccc(C(=O)N(CC)CC)cc1)S(C)(=O)=O	4.7%[46.1 µM]	-23.2	-1.3%	17.3%[10 µM]	-2.7%	-18.1[1.84 µM]
c1ccc(-c2cc(-c3ccccc3)[n+](-c3ccccc3)c(-c3ccccc3)c2)cc1	?	·	·	-75.0%[10 µM]	3.98µM*	·
Fc1ccc(C(OCCN2CCN(CCCc3ccccc3)CC2)c2ccc(F)cc2)cc1	?	·	-7.2%	-99.0%	25.1µM*	10.7
Cc1onc(-c2ccccc2Cl)c1C(=O)OCC(=O)c1ccc2c(c1)OCCO2	?	?	-2.7%	21.0%[10 µM]	?	5.9
CN(C)C1C(=O)C(C(N)=O)=C(O)[C@@]2(O)C(=O)C3=C(O)c4c(O)cccc4[C@@](C)(O)C3[C@H](O)C12 (some centres undefined)	·	·	·	-14.6%[1.9 µM]	·	·
COc1ccc(C[C@@H]2NC[C@H](O)[C@H]2OC(C)=O)cc1	·	·	·	-74.6%	·	·
CSC([N-]/N=C/c1cccc(C)n1)=[S]=[Cu].CS[C@H]([S-])[N-]/N=C/c1cccc(C)n1	·	·	?	-99.8%[10 µM]	·	·
CCN(CC)C(=O)N[C@H]1C[C@H]2c3cccc4[nH]cc(c34)C[C@@H]2N(C)C1	·	·	4.6%	?	·	8.1
COc1cc2c(cc1OC)-c1c(OC)c(OC)c(CO)c3c1[C@H](C2)N(C)CC3	·	·	·	-8.1%	·	·
Cc1onc(-c2ccccc2Cl)c1C(=O)NCc1ccccn1	-0.4%[46.1 µM]	?	3.2%	3.3%[0.074 µM]	0.891µM*	-2.7
C/C(Cl)=C/CC1(CN2CCCC2=O)C(=O)NC(=O)NC1=O	7.0%[46.1 µM]	-121.8*	1.5%	-3.9%	15.2%	11.1
Fc1ccccc1CNC1CN2CCC1CC2 (centres undefined)	6.6%	·	·	·	·	·

Screening data: PubChem, National Center for Advancing Translational Sciences (NCATS)
